Shown are actives, neighbours in structure and some others; about 12% of the full set was active somewhere.
CHX counter – counter-screen hit for Shiga toxin inhibitors, cycloheximide; cell reporter, cycloheximide protein synthesis inhibition counterscreen; max response, %; hit rate 12% among 300,000; in the data active = max response mostly above about 13%, no sharp cut-off; inactive = mostly below about 14%; note: read at 38.3 µM for the half of the compounds with a filed dose; 0% is about no effect
FMDV antiviral – antivirals against foot and mouth disease virus; Potency, µM (titrated, usually from 57.9 µM), without a hit: top-dose activity change, negative = inhibition, usual class: inhibitors; AID 1159524; FMDV antiviral cell-based qHTS; hit rate 1.2% among 410,000; calls by dose curve; tested in HEK293T cells; note: read-out not given here; potency is the fitted concentration of half-maximal effect; % is set by controls: 0 for no effect and ±100 for the full control effect; nearly all actives have a fitted effect of over 45% in size
Sm TGR block – S. mansoni TGR enzyme inhibition | Q962Y6 | purified TGR, DTNB reduction, TNB absorbance 405 nm | Potency, µM (series often up to 114 µM), for inactives: at the top dose activity change, negative = inhibition, actives largely listed as inhibitors | hit rate 3% among 360,000 | AID 485364; active = well fitted inhibition curve with a large enough effect; inconclusive = small, poorly fitted or top-dose-only effect; inactive = no such curve, though single readings can be large or run the other way; note: potency is the fitted concentration of half-maximal effect; % is set by controls: 0 for no effect and ±100 for the full control effect; nearly all actives have a fitted effect of over 60% in size
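Kinetic colorimetric format: TGR-catalysed, NADPH-driven DTNB reduction monitored via TNB absorbance. Enzyme dispensed at 20 nM; compound exposure 15 min at room temperature before reaction start.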
Shiga toxin inh – Shiga toxin inhibition | inhibition, % at 38.7 µM | Vero cells, Shiga toxin protein synthesis inhibition reporter | hit rate 9.2% among 290,000 | AID 2315; in the data active = inhibition mostly above about 28%, no sharp cut-off; inactive = mostly below about 43%; note: 0% is about no effect
Active calls of the source: *; u = inconclusive; x = not tested or not shown; + = active, no number; [ ] = another dose, or the depositor's remark.

SMILES	CHX counter	FMDV antiviral	Sm TGR block	Shiga toxin inh
COc1cccc(C(=O)OCc2ccccc2C#N)c1O	21*	33%	18%[11.4 µM]	36
Cc1cccc(N(C)C(=O)CCNS(=O)(=O)c2ccc3c(c2)CCN3C(=O)C2CC2)c1	x	-9%	u	x
Cc1cc(NC(=O)CSc2nc3ccccc3cc2C#N)no1	17	36%	-3%	39*
Cc1cc(C(=O)COc2ccccc2C(N)=O)c(C)n1C1CC1	40*	16%	4%	106
Cc1cc(C)cc(NC(=O)Nc2cccs2)c1	x	46%	-26%	x
COc1cccc(CNC(=O)CN2C(=O)CCCc3ccccc32)c1OC	x	8%	-7%	x
Nc1ccccc1NC(=O)c1ccccc1N	36*	28%	8%	30*
O=C(Cn1cnc2nc3c(cc2c1=O)CCCC3)N1CCN(c2ccccc2)CC1	x	-22%	-6%	x
COc1cccc(NC(=O)COC(=O)c2nc3nccc(C)n3n2)c1	13*	2%	-1%	22
Cc1cccc(C(=O)NCC2CCCO2)c1 (centres undefined)	11	13%	0%	30
O=C(N/N=C/c1oc(O)c2ccccc12)c1ccccc1O	6	13%	-2%	19
S=c1[nH]c(-c2ccccc2)cn1/N=C/c1ccncc1	1	9%	4%	21
O=C(Nc1ccccc1Cl)C1Cc2ccccc2O/C1=N\O (centres undefined)	44*	31%	0%	87*
N#CCc1nc(CSc2nc3ccccc3s2)cs1	58*	70%	49%	87*
CC(=O)Nc1cccc(-n2nnc(SCC(=O)c3ccccc3)n2)c1	49*	47%	u	61*
Cc1ccc(SCC(=O)NCCC2=CCCCC2)cc1	38*	43%	-12%	38*
CCC(C)c1ccc(NC(=S)Nc2ccc(OC)c(OC)c2)cc1 (centres undefined)	5	-19%	-11%	15
COc1ccc(C(=O)c2cn(Cc3cccc(C)c3)c3cc4c(cc3c2=O)OCCO4)cc1OC	x	-22%	7%	x
COCCn1c(CNC(=O)c2cc([N+](=O)[O-])ccc2Cl)nc2cccnc21	x	3%	-1%	x
Cc1[nH]c2ccccc2c1/C=N/Nc1nc(Nc2ccccc2)nc(N2CCOCC2)n1	20*	-11%	1%	16
COc1ccc(Oc2ncc3nc(C)c(=O)n(CCC#N)c3n2)cc1	x	-8%	x	x
CCN1CCN(C(c2ccccc2Cl)c2c(O)cc(C)n(Cc3ccco3)c2=O)CC1 (centres undefined)	x	-24%	4µM*	x
O=C1c2ccccc2CC1Sc1nnc(-c2ccncc2)o1 (centres undefined)	12	27%	16µM*	25
O=C(Nc1cccnc1)c1noc2c1CCCC2	47*	45%	8%	85*
Cc1ccnc(N2C(=O)c3ccccc3C2Nc2ccccc2Cl)c1 (centres undefined)	9	-20%	8%	29*
SMILES	CHX counter	FMDV antiviral	Sm TGR block	Shiga toxin inh
CCOC(=O)N1CCN(c2cc(C)c(C(C)=O)cc2F)CC1	1	-6%	18%[11.4 µM]	47
CN(C)C1(CNC(=O)Nc2ccc(Cl)c(Cl)c2)CCCCC1	-7	-16%	0%	-9
COc1ccccc1-c1cc(C(=O)N2CCOCC2)no1	29*	28%	1%	89*
CNC(=O)C1CCN(Cc2cc3ccccc3n2Cc2cccc(C)c2)CC1	x	-29%	2%	x
Cc1ccnc(N/N=C/c2ccco2)n1	41*	x	-11%	47
CCN(CC1CCCO1)C(=O)CCc1nnc(Cc2ccc3c(c2)OCO3)o1 (centres undefined)	1	-8%	28µM*	-2
Cc1nn(C(=O)c2cccc(F)c2)c(C)c1S(=O)(=O)N1CCCCCC1	x	-1%	-3%	x
CN1CCN(c2ncnc3c2cnn3-c2cccc(Cl)c2)CC1	x	-2%	8%	x
CC(=O)c1cccc(NC(=O)C2CCCN(c3nnc(-n4cccc4)s3)C2)c1 (centres undefined)	x	0%	1%	x
Nn1c(Nc2ccccc2)nc2ccccc21	36*	68%	4%	58*
CCCC(C)(C)C(=O)Nc1ccc(Cl)cc1	2	x	x	-9
COCCN1CCN(C(=O)c2ccc3oc(CCCc4ccccc4)nc3c2)CC1	23*	36%	2%	112*
Cc1c(CCOC(=O)c2ccc(N3CCOCC3)c([N+](=O)[O-])c2)sc[n+]1CC#N	15	u	0.89µM*	14
O=C(CCCC(=O)N1CCCC1)N1CCCC1	19	20%	23%	27*
COC(=O)N1C(=O)[C@](c2ccc(Cl)cc2)(C(C)C)N1C(=O)OC	7	-9%	10µM*	4
CCOC(=O)c1ccc2c(c1)[nH]c(=S)n2CC	29*	55%	0%	88*
Cc1ccc(OCC(=O)NCCC2=CCCCC2)cc1	18	-9%	-5%	-52
C/C(=N\NC(=O)c1ccc(Cl)cc1)c1cccnc1	29*	16%	-3%	44
O=C(CSc1nc2c([nH]c3ccccc32)c(=O)n1-c1cccc(C(F)(F)F)c1)N1CCCC1	x	-17%	-3%	x
CCn1c(CN2CCCCC2)nc2cc(NC(=O)c3cccc([N+](=O)[O-])c3)ccc21	x	-18%	6%	x
Cc1ccc(NC(=O)c2oc3ccccc3c2NC(=O)c2ccc3c(c2)OCO3)cc1	12*	43%	3%	33*
Cn1nc(C(=O)OCc2ccccc2F)c2ccccc2c1=O	12	-25%	0%	35*
COc1cc(-c2nnc(CSc3nnc(Nc4ccc(C(C)C)cc4)s3)o2)cc(OC)c1OC	19*	13%	0%	48
COc1cccc2c(=O)n(CC(=O)Nc3ccc(F)cc3)ccc12	5	-1%	9%	-6
COC(=O)Nc1nnc(-c2ccccc2Cl)s1	26*	-6%	8%[11.4 µM]	65*
SMILES	CHX counter	FMDV antiviral	Sm TGR block	Shiga toxin inh
COc1ccccc1-c1noc(-c2ccc(NCc3cccnc3)c([N+](=O)[O-])c2)n1	x	-2%	-2%	x
COCCn1c(/C=C/c2ccccc2)nc2ccccc21	33*	66%	-3%	68*
Cn1cccc1CC(=O)N/N=C/c1ccco1	-1	-3%	40µM*	-4
COc1ccc(NC(=O)CSc2ncc3c(n2)-c2cc(Cl)ccc2N(Cc2ccccc2F)S3(=O)=O)cc1	x	5%	-20%	x
COc1cc(NC(=S)NC(=O)c2cccs2)ccc1NC(=O)C(C)C	23*	30%	18µM*	56*
O=C(NCc1ccc2c(c1)OCO2)Nc1ccc(F)cc1	37*	38%	2%	44*
O=Cc1ccc(-c2ccc(F)cc2)o1	-1	-9%	-9%	13
Cc1cc(NC(=O)CSc2nc3c(cc2C#N)CCC3)no1	29*	41%	4%	97*
Cc1ccc(N=Cc2c(O)ccc3ccccc23)cc1F	12	0%	-31%	15
